Hits are enriched below; roughly 5.9% of the tested compounds scored in any of these assays.
KB-3-1 cytotox: kills parental KB-3-1 adenocarcinoma cells; KB-3-1 viability, CellTiter-Glo ATP luminescence, 72 h; Potency, µM (titrated, usually from 46.1 µM), hits mostly cytotoxic; 400,000 tested, 1.4% active; AID 1347075; further: nearly all actives have a fitted effect of over 60% in size
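Here the drug-naive KB-3-1 line serves as comparator for MDR sub-line selectivity; cells received compound titrations, 72 h at 37 °C, then CellTiter-Glo readout.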
ATXN2 expr inh: ATXN2 expression inhibition; HEK-293 ATXN2-luciferase reporter, luminescence, 24 h; Potency, µM (doses to about 57 µM), actives largely listed as inhibitors; 360,000 tested, 0.72% active; AID 1745845; further: nearly all actives have a fitted effect of over 55% in size
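qHTS (up to 57 uM final) was run with 24 h compound exposure of reporter cells at 37 °C. Each well was multiplexed: SteadyGlo luminescence measured ATXN2-luciferase expression after a fluorogenic Gly-Phe-AFC viability readout (25 uM final).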
ATXN viability: viability counter-screen for ATXN expression inhibitors | S2 cells (HEK-293 line with an ATXN2-luciferase reporter) viability, CellTiter-Fluor protease fluorescence, 24 h | Potency, µM (series often up to 56.7 µM), usual class: cytotoxic | 400,000 tested, 0.49% active; further: nearly all actives have a fitted effect of over 40% in size
HepG2 tox-1: counter-screen for TGF-b inhibitors: cytotoxicity in HepG2 cells | Potency, µM (top dose mostly 46.1 µM), actives largely listed as cytotoxic | AID 588856 | 410,000 tested, 0.76% active | HepG2 CAGA-GFP viability, ATP luminescence, 18 h
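CellTiter-Glo luminescence gave cytotoxicity after 18 hours at 37 degrees C. The cells were HepG2 CAGA-GFP in 1% FBS DMEM, stimulated with 500 pg/mL TGF-beta after compound addition. %Activity was normalised to no-cell wells (complete cell-killing) and DMSO (no toxicity), and curves were fitted and classified.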
TGFb SMAD3 inh: inhibitors of TGF-b signaling. HepG2 CAGA-GFP TGF-b/SMAD3 reporter, GFP fluorescence, 18 h; TGF-beta stimulated, 500 pg/mL final. Potency, µM (series often up to 46.1 µM), actives largely listed as inhibitors. 410,000 tested, 1.2% active; further: nearly all actives have a fitted effect of over 65% in size
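Smad-responsive CAGA-GFP expression was quantified in HEPG2 cells exposed to compounds and 500 pg/mL final TGF-beta for 18 h at 37 degrees C; unstimulated wells defined full inhibition.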
KB-V1 cytotox: KB-V1 MDR subline cytotoxicity; AID 1347076; KB-V1 MDR cells viability, CellTiter-Glo, 72 h; Potency, µM (top dose mostly 46.1 µM), usual class: cytotoxic; 400,000 tested, 3.4% active; further: nearly all actives have a fitted effect of over 60% in size
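Potencies derive from concentration-effect curves fitted to normalized luminescence (CellTiter-Glo) of KB-V1 cells treated for 72 h at 37 degrees C in phenol-red-free DMEM containing 10% FBS.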
TGFb confirm: confirmation of TGF-b signaling inhibitors in HepG2 reporter cells; shares compounds with TGFb SMAD3 inh; Potency, µM (series often up to 46.1 µM), usual class: inhibitors; 1,600 tested, 63% active; HepG2 CAGA-GFP TGF-b reporter, GFP fluorescence, 18 h; cells stimulated with TGF-beta, 500 pg/mL; AID 720534; further: nearly all actives have a fitted effect of over 65% in size
HepG2 tox-2: HepG2 cytotoxicity, TGF-b inhibitor counterscreen | shares compounds with TGFb SMAD3 inh | HepG2 CAGA-GFP viability, ATP luminescence, 18 h; cells stimulated with TGF-beta, 500 pg/mL | Potency, µM (top dose mostly 46.1 µM), most hits filed as inhibitors | 1,600 tested, 27% active; further: nearly all actives have a fitted effect of over 70% in size
TGFb CCL64 inh: blocks TGF-b signaling in CCL64 reporter cells; shares compounds with TGFb SMAD3 inh; Potency, µM (top dose mostly 46.1 µM), hits mostly inhibitors; 1,600 tested, 41% active; CCL64 CAGA-GFP reporter, TGF-b stimulated, GFP fluorescence, 18 h; further: nearly all actives have a fitted effect of over 65% in size
COP TGFb inh: TGF-b inhibition validated with COP promoter; shares compounds with TGFb SMAD3 inh; HepG2 COP-GFP TGF-b reporter, GFP fluorescence, 18 h; cells stimulated by added recombinant TGF-beta; Potency, µM (series often up to 46.1 µM), most hits filed as inhibitors; 1,600 tested, 3% active; further: nearly all actives have a fitted effect of over 70% in size
Numbers stand for hits; - = inactive; ? = inconclusive; . = no result shown. The call rests on the fitted dose curve; in most records, active means well fitted curve in the direction sought with a large enough effect; inconclusive means small, poorly fitted or top-dose-only effect, or another doubt; inactive means no such curve, though single readings can be large; an effect the other way counts as inactive or inconclusive.

SMILES	KB-3-1 cytotox	ATXN2 expr inh	ATXN viability	HepG2 tox-1	TGFb SMAD3 inh	KB-V1 cytotox	others
CC(=O)OC[C@]12CCC(C)=C[C@H]1O[C@@H]1[C@H](O)[C@@H](OC(C)=O)[C@@]2(C)[C@]12CO2	?	-	-	-	-	?	TGFb confirm=0.037µM;HepG2 tox-2=0.15µM;TGFb CCL64 inh=0.037µM;COP TGFb inh=-
c1ccc(CCN2CCCCC2)cc1	-	.	.	-	-	-
O=C(NC(c1cccnc1)C(F)(F)F)c1cnn(-c2nccc(-c3cccs3)n2)c1C1CC1 (stereo unspecified)	.	.	-	.	.	.
CC(C)N(Cc1ccccc1)C(=O)CCS(=O)(=O)c1ccc2c(c1)oc(=O)n2C	?	-	-	-	-	-
NC(Cc1ccccc1)c1csc(Nc2ccccn2)n1 (stereo unspecified)	-	-	?	-	?	-
Cc1ccc2c(c1)P(=O)(O)c1cc(C)ccc1O2	-	-	?	-	-	-
Cn1nc(-c2ccc(C(=O)Nc3ccc(OC(F)(F)F)cc3)cc2)c2ccccc2c1=O	?	-	?	-	?	-
O=C(O)c1cccc2c1NC(C(=O)O)C1CC(Sc3ccccc3[N+](=O)[O-])C(Cl)C21 (stereo unspecified)	-	-	?	-	-	-
CC1CN(C(=O)c2ccc(S(=O)(=O)Nc3ccccc3F)cc2)CC(C)O1 (stereo unspecified)	-	-	?	-	-	-
C[C@]12CCC3C(CC[C@H]4CC(O)CC[C@]34C)C1CC/C2=N/NC(=O)c1ccncc1 (stereo partly specified)	-	-	?	-	-	-
NC(Cc1ccc(F)cc1)c1csc(Nc2cnccn2)n1 (stereo unspecified)	-	-	-	-	-	-
Cc1ccc2c(c1)[C@]13CCCC[C@@H]1[C@H](C2)N(C)CC3	.	.	-	.	.	.
COc1ccc(-n2nnnc2C(c2ccccc2OC(F)(F)F)N2CCC(n3c(=O)[nH]c4ccccc43)CC2)cc1 (stereo unspecified)	?	?	?	-	11µM	-	TGFb confirm=5.8µM;HepG2 tox-2=?;TGFb CCL64 inh=?;COP TGFb inh=-
CN1CCC(N(C)c2nc(-c3ccccc3)nc3ccccc23)CC1	-	?	-	-	-	-
CC(C(O)c1ccccc1)N(C)C/C=C/c1ccccc1 (stereo unspecified)	.	-	-	.	.	.
Cc1ccc2nc(-c3ccc(CN4CCC(n5c(=O)[nH]c6ccccc65)CC4)cc3)c(-c3ccccc3)nc2c1	?	-	?	.	.	?
CC(C)c1ccc(N2C(=O)NC(=O)/C(=C\C=C\c3ccco3)C2=O)cc1	?	?	28µM	-	10µM	?	TGFb confirm=4.1µM;HepG2 tox-2=7.3µM;TGFb CCL64 inh=5.8µM;COP TGFb inh=-
COc1cc2c(c(OC)c1OC)-c1ccc(O)c(=O)cc1[C@H](N)CC2	.	.	-	.	.	.
CNCCCN1c2ccccc2CCc2ccccc21	-	?	?	-	-	?
Cc1cccc(NC(=O)Cn2c(=O)oc3cc(S(=O)(=O)N4CCCCCC4)ccc32)c1	.	.	.	-	.	.
O=C(NCc1ccc(Cl)cc1)C1CCN(C(=O)c2cnn(-c3ccccc3)c2-n2cccc2)CC1	-	?	-	-	?	-
CCNC(=O)C1CCCN(C(=O)c2c(-c3ccccc3)noc2C)CC1 (stereo unspecified)	-	-	?	-	-	-
Cc1[nH]nc2ccc(-c3cncc(OC[C@@H](N)Cc4c[nH]c5ccccc45)c3)cc12	?	2.2µM	.	-	1µM	26µM	TGFb confirm=1.6µM;HepG2 tox-2=1.3µM;TGFb CCL64 inh=-;COP TGFb inh=-
C[C@H](CO)N1C[C@H](C)[C@H](CN(C)C(=O)N[C@H](C)c2ccccc2)OCc2ccccc2-c2c(n(C)c3ccccc23)C1=O	?	-	?	-	-	-
Cc1[nH]c2ccc(OC(F)(F)F)cc2c1CCNCc1ccc(Cl)cc1	?	20µM	?	11µM	10µM	?	TGFb confirm=?;HepG2 tox-2=?;TGFb CCL64 inh=?;COP TGFb inh=?
SMILES	KB-3-1 cytotox	ATXN2 expr inh	ATXN viability	HepG2 tox-1	TGFb SMAD3 inh	KB-V1 cytotox	others
CCOc1ccc(CC(=O)Nc2ccc3c(c2)N(C)C(=O)c2ccccc2S3)cc1OCC	-	-	?	-	-	-
C[C@H]1COC(=O)[C@@H](Cc2ccc(F)cc2)CC/C=C/C[C@@H](CC(=O)N(CCO)Cc2ccccc2)C(=O)N1	-	-	?	-	-	?
Cc1ccc2oc(=O)n(CCNC(=O)Nc3ccc(C)c(F)c3)c2c1	.	.	.	-	-	.
CC1Cc2ccccc2N1C(=O)COC(=O)c1ccc(Cl)nc1 (stereo unspecified)	-	-	-	-	-	-
O=C(NCCOCCn1c(=O)oc2ccccc21)Nc1ccc(F)cc1F	-	-	-	-	?	-
COc1ccc(-n2nnnc2C(CCc2ccccc2)N2CCC(n3c(=O)[nH]c4ccccc43)CC2)cc1 (stereo unspecified)	?	?	10µM	-	11µM	?	TGFb confirm=?;HepG2 tox-2=-;TGFb CCL64 inh=?;COP TGFb inh=-
COc1ccc(-c2nn(-c3ccccc3)cc2C(=O)N2c3ccc(C)cc3C3CN(C)CCC32)cc1 (stereo unspecified)	-	-	-	-	10µM	-	TGFb confirm=-;HepG2 tox-2=-;TGFb CCL64 inh=?;COP TGFb inh=-
CC(=NCCc1c[nH]c2ccccc12)c1c(O)n(Cc2ccccc2)c(=O)[nH]c1=O	-	?	-	-	11µM	12µM	TGFb confirm=21µM;HepG2 tox-2=-;TGFb CCL64 inh=?;COP TGFb inh=-
CCN(CC)C(C)C(=O)c1ccccc1 (stereo unspecified)	.	-	-	.	.	.

Assay outcomes from PubChem.
